Where “and” joins values, the source holds several entries; their conditions need not be identical. Equal values may be shown once. Inconclusive results are not listed. A call without a number means that no potency is given here. Calls of active or inactive are those of the source. Calls come from the whole dose curve; as a rule, active = well fitted cell-killing curve with a large enough effect in the repeat runs; inconclusive = weak or mixed curves, or effect the other way; inactive = flat fitted curve, though single readings scatter.

The results in this text go back to PubChem BioAssay (Tox21).
Potency is the fitted concentration of half-maximal effect.

This test can be described thus: cAMP Responsive Elements (CRE) small molecule agonists, cell-based qHTS assay: qHTS cell viability counter screen (AID 2060914).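 Note: viability read after 3 h of compound exposure; nearly all actives have a fitted effect of over 50% in size.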 The settings on record: CRE-bla HEK293T viability, CellTiter-Glo luminescence, 5 h; series mostly up to 92.4 µM. In short, it runs like this:
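CRE-bla HEK 293T cells, plated 18 h at 37 °C, were exposed to compounds for 3 h at 37 °C/5% CO2. Viability was then measured in the same wells by CellTiter-Glo luminescence after 30 min at room temperature.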
On the technique in general: Quantitative high-throughput screening tests each substance at several concentrations.
Consider `Cc1ccc(NC(=O)c2ccc(CN3CCN(C)CC3)cc2)cc1Nc1nccc(-c2cccnc2)n1`, for which the Potency result is “inactive”. The entry for `CC1=Nc2ccccc2C1(C)C` is “inactive”; for `CCCOC(=O)C(C)O` (stereo not given) it is “inactive”; for `CC(=O)OCC(CCn1cnc2cnc(N)nc21)COC(C)=O` it is “inactive”. As to `O=C(O)c1cc(N=Nc2ccc(S(=O)(=O)Nc3ccccn3)cc2)ccc1O`, the Potency result was “inactive”.

For `CC(C)CCCCCOC(=O)CS`, the Potency entry is “inactive”. Next, `CCN=c1cc2oc3cc(NCC)c(C)cc3c(-c3ccccc3C(=O)OCC)c-2cc1C`: 68.3 µM (active) and 61.1 µM (active); `CCCCCCCCNC`: “inactive”. The entry for `CNCC(O)c1ccc(O)c(O)c1` (stereo not given) is “inactive”; for `OCC1CCCO1` (stereo not given) it is “inactive”. Take `CCCCCCCC/C=C\CCCCCCCC(=O)O`: the Potency entry is “inactive”. As to `COC(/C=C(\C)CCC=C(C)C)OC`, the Potency entry was “inactive”. For `C[Si](Cl)(c1ccccc1)c1ccccc1`, the Potency result is “inactive”. On to `OCCN(CCO)c1cccc(Cl)c1`, for which the Potency entry is “inactive”. For the molecule `O=C(OCc1ccccc1)C(=O)OCc1ccccc1`, the Potency result is “inactive”.

On to `COc1cc(OC)nc(O[C@H](C(=O)O)C(OC)(c2ccccc2)c2ccccc2)n1`, for which the Potency entry was “inactive”. The entry for `Cc1nc2ccc(Cl)cc2[nH]1` is “inactive”; for `NC1(c2ccc(-c3nc4ccn5c(=O)[nH]nc5c4cc3-c3ccccc3)cc2)CCC1` it is “inactive”. Take `CC12CCC(CC1=O)C2(C)C` (stereo not given): the Potency result was “inactive”.

Regarding `CC1(C)Oc2ccc(C#N)cc2[C@@H](N2CCCC2=O)[C@@H]1O`, the Potency result was “inactive”. On to `CCN(CC)CCCN(c1ccccc1)C1Cc2ccccc2C1`, for which the Potency entry was “inactive”. Regarding `CCOCCC(=O)OCC`, the Potency entry was “inactive”. Next, `COc1ccc2[nH]cc(CCNC(C)=O)c2c1`: “inactive”; `C[N+]1(C)CCC(=C(c2ccccc2)c2ccccc2)CC1`: “inactive”. In the case of `Cc1nc2ccc(CN(C)c3ccc(C(=O)N[C@@H](CCC(=O)O)C(=O)O)s3)cc2c(=O)[nH]1`, the Potency result is “inactive”.

Consider `C/C=C/c1ccc(OCC)c(O)c1`, for which the Potency entry is “inactive”. Next, `C/C=C1\[C@H]2C=C(C)C[C@]1(N)c1ccc(=O)[nH]c1C2`: “inactive”; `O=C(Nc1ccc(Oc2ccc(Cl)cc2)c(Cl)c1)c1cc(I)cc(I)c1O`: “inactive”. `C=CC(C)(CCC=C(C)C)OC(=O)CC` (stereo not given): the Potency entry is “inactive”.

Regarding `CCC(=O)c1ccc2c(c1)N(CCCN(C)C)c1ccccc1S2`, the Potency entry was “inactive”. The entry for `CCN[C@H]1CN(CCCOC)S(=O)(=O)c2sc(S(N)(=O)=O)cc21` is “inactive”. As for `CC(=O)OCC(C)OC(C)=O` (stereo not given), the Potency entry is “inactive”. Consider `CC(=O)Oc1cc(C(C)C)c(OCCN(C)C)cc1C`, for which the Potency result is “inactive”. For the molecule `O=[N+]([O-])c1ccc(O)cc1C(F)(F)F`, the Potency result is “inactive”. For `CN[C@@H]1[C@H](O)[C@H](NC)[C@H]2O[C@@]3(O)C(=O)C[C@@H](C)O[C@H]3O[C@@H]2[C@H]1O`, the Potency result is “inactive”. With `CC(C)Cc1nccs1`, the Potency entry was “inactive”.

Regarding `Cc1ccc(C)c(N)c1`, the Potency result is “inactive”.

Regarding `O[C@@H]1CO[C@H]2[C@@H]1OC[C@@H]2O`, the Potency result is “inactive”. Next, `CN1CCN(C2=Nc3ccccc3Sc3ccc(Cl)cc32)CC1`: “inactive”; `CC1=NN(c2cc(Cl)c(S(=O)(=O)O)cc2Cl)C(=O)C1N=Nc1ccc(S(=O)(=O)O)cc1` (stereo not given): 2.43 µM (active).
